Assay results reported in publication PMC5540273 (PLoS ONE, 2017).

What was measured:
Conditions in all cases: concentration: 1 μM, replicates: in singlicate; n = 1
JNK3 = tested on: T1, JNK3
T1 construct: gene MAPK10

KIT-autoinhibited = tested on: KIT-autoinhibited
KIT = tested on: KIT
LATS1 = tested on: LATS1
LATS2 = tested on: LATS2
LCK = tested on: LCK
LIMK1 = tested on: LIMK1
LIMK2 = tested on: LIMK2
LKB1 = tested on: T2, LKB1
T2 construct: gene STK11

LOK = tested on: T3, LOK
T3 construct: gene STK10
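Further: KINOMEscan kinase panel screen.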

| SMILES | %Inh (JNK3) | %Inh (KIT-autoinhibited) | %Inh (KIT) | %Inh (LATS1) | %Inh (LATS2) | %Inh (LCK) | %Inh (LIMK1) | %Inh (LIMK2) | %Inh (LKB1) | %Inh (LOK) |
| --- | --- | --- | --- | --- | --- | --- | --- | --- | --- | --- |
| COc1ccc2cc(-c3nc(-c4ccccc4C(C)C)[nH]c3-c3ccncc3)ccc2c1 [SB-660566] | 44% | 0% | 0% | 0% | 0% | 11% | 8% | 0% | 0% | 61% |
| CC(=O)c1c(C)c2cnc(Nc3ccn(C)n3)nc2n(C2CCCC2)c1=O | 0% | 0% | 0% | 0% | 4% | 8% | 23% | 0% | 0% | 15% |
| Fc1ccc(-c2nc3n(c2-c2ccncc2)CCS3)cc1 [GI98581] | 98.7% | 0% | 15% | 2% | 0% | 26% | 0% | 0% | 11% | 0% |
| O=C(Nc1n[nH]c2nc(-c3cccs3)c(Br)cc12)C1CCCC1 [SB-743341] | 46% | 13% | 36% | 20% | 0% | 38% | 2% | 15% | 0% | 26% |
| CCn1c(-c2ccccc2)nc2cnccc21 [SB-733416] | 7% | 0% | 8% | 0% | 0% | 18% | 20% | 0% | 0% | 0% |
| COc1ccc(CSc2nnc(-c3ccc4ncsc4c3)o2)cc1C(F)(F)F | 0% | 0% | 18% | 12% | 0% | 0% | 0% | 0% | 2% | 0% |
| COc1cccc(NC(=O)Nc2ccc(C)c(-c3ccc(C(=O)Nc4ccncc4)cc3)c2)c1 [GSK1398474] | 26% | 0% | 99.8% | 0% | 5% | 43% | 11% | 8% | 0% | 0% |
| CNC(=O)c1ccc(C)c(-n2c(C)cc(OCc3ccc(F)cc3F)c(Br)c2=O)c1 | 100% | 0% | 0% | 0% | 0% | 1% | 0% | 0% | 0% | 0% |
| CC(C)c1ccc(O)cc1Nc1ccnc2ccc(C(F)(F)F)cc12 [GW482059] | 0% | 0% | 0% | 0% | 0% | 22% | 0% | 0% | 0% | 0% |
| Cl.Cl.Cl.N#Cc1ccc(CCNc2nccc(-c3cccc(CN4CCNCC4)c3)n2)cc1 [GSK2137462] | 22% | 0% | 29% | 15% | 36% | 12% | 18% | 38% | 1% | 0% |
| O=c1cc(N2CCOCC2)nc2n(Cc3cccc(Cl)c3Cl)c3ccccc3n12 [GSK2299009] | 3% | 0% | 36% | 0% | 16% | 43% | 4% | 24% | 8% | 0% |
| CS(=O)(=O)Cc1ccc(Nc2nccc(-c3c(-c4cccc(NC(=O)C5CCCCC5)c4)nn4ncccc34)n2)cc1 [GSK350559] | 36% | 14% | 88% | 0% | 48% | 23% | 22% | 14% | 0% | 81% |
| COc1ccc(-c2coc3ccc(-c4nnc(C)o4)cc23)cc1 | 0% | 0% | 1% | 0% | 0% | 0% | 0% | 0% | 5% | 0% |
| COc1cc2ncnc(Nc3cccc(Br)c3)c2cc1OC.Cl [GI230329] | – | 0% | 10% | 0% | 0% | 66% | 0% | 0% | 10% | 36% |
| Cc1c(Cn2c3ccccc3n3c(=O)cc(N4CCOCC4)nc23)cccc1C(F)(F)F [GSK2306394] | 4% | 0% | 7% | 0% | 0% | 11% | 0% | 3% | 0% | 0% |
| COc1cccc(CNC(=O)NC2CCN(c3ccnc(Nc4ccc(F)cc4)n3)C2)c1 (stereo not drawn) [GSK1379723] | 11% | 0% | 23% | 10% | 0% | 11% | 3% | 0% | 0% | 0% |
| CCc1ccc(-c2ccc3c(c2)-c2n[nH]cc2S(=O)(=O)N3C)cc1 | 0% | 0% | 7% | 0% | 0% | 4% | 0% | 0% | 17% | 3% |

| SMILES | %Inh (JNK3) | %Inh (KIT-autoinhibited) | %Inh (KIT) | %Inh (LATS1) | %Inh (LATS2) | %Inh (LCK) | %Inh (LIMK1) | %Inh (LIMK2) | %Inh (LKB1) | %Inh (LOK) |
| --- | --- | --- | --- | --- | --- | --- | --- | --- | --- | --- |
| CC(=O)c1c(C)c2cnc(Nc3ccc(N4CCNCC4)cn3)nc2n(C2CCCC2)c1=O | 0% | 0% | 0% | 15% | 26% | 0% | 0% | 99.5% | 0% | 0% |
| Nc1ncnc2occ(-c3ccc4c(c3)CCN4C(=O)Cc3cc(F)ccc3F)c12 [GSK2645446] | 0% | 0% | 66% | 0% | 19% | 5% | 0% | 22% | 0% | 33% |
| CS(=O)(=O)CCNCc1nc(-c2ccc3ncnc(Nc4ccc(OCc5ccccc5)c(Cl)c4)c3c2)cs1.Cl [GW582764] | 0% | 0% | 1% | 0% | 0% | 17% | 0% | 0% | 0% | 0% |
| O=C(Nc1n[nH]c2cc(-c3ccsc3)ccc12)C1CC1 [SB-732932] | 30% | 0% | 56% | 2% | 15% | 0% | 0% | 0% | 0% | 3% |
| Cc1ccc(NC(=O)Nc2ccc(Cl)cc2)cc1-c1ccc(C(=O)Nc2ccncc2)cc1 [GSK1398472] | 1% | 4% | 99.9% | 2% | 0% | 60% | 28% | 67% | 0% | 35% |
| Nc1nccc(-c2c(-c3ccc(F)cc3)ncn2C2CCN(Cc3ccccc3)CC2)n1 [SB-219980] | 95.4% | 0% | 0% | 13% | 0% | 0% | 13% | 0% | 36% | 18% |
| Cc1ccc(NC(=O)c2ccc(Cl)cc2)cc1-c1ccc(C(=O)Nc2ccncc2)cc1 [GSK1398467] | 0% | 0% | 99.4% | 0% | 0% | 68% | 0% | 3% | 0% | 0% |
| c1ccc(-c2ccnc3[nH]ccc23)cc1 [SB-693578] | 11% | 0% | 1% | 0% | 53% | 7% | 6% | 0% | 0% | 0% |
| Cc1ccc(-c2nc(Nc3ccncc3)c3ccccc3n2)s1 [GSK189015] | 14% | 0% | 22% | 0% | 0% | 7% | 31% | 7% | 0% | 1% |
| Fc1ccc(-c2nc[nH]c2-c2ccncc2)cc1 [SB-217360] | 98.6% | 21% | 0% | 0% | 0% | 25% | 0% | 0% | 0% | 16% |
| CN1c2ccc(-c3ccc(C(N)=O)cc3)cc2-c2[nH]ncc2S1(=O)=O | 0% | 20% | 0% | 9% | 0% | 5% | 0% | 0% | 10% | 5% |
| COC(=O)c1cccc(NC(=O)NC2CCN(c3ccnc(Nc4ccc(OC)cc4)n3)C2)c1 (stereo not drawn) [GSK1379746] | 0% | 0% | 44% | 0% | 0% | 11% | 0% | 3% | 0% | 0% |
| O=C1NC(=O)C(c2ccc(Cl)cc2)=C1Nc1ccc(O)cc1 [SB-340867] | 0% | 0% | 0% | 17% | 0% | 5% | 11% | 0% | 13% | 0% |
| CNc1nc(-c2ccc3c(N)n[nH]c3c2)cc(N2C[C@@H](C(=O)NC3CCCCC3)OC[C@H]2C)n1 [GSK2375584] | 0% | 7% | 20% | 0% | 15% | 19% | 8% | 24% | 0% | 0% |
| Cc1ccc(NC(=O)Nc2ccccc2)cc1-c1ccc(C(=O)Nc2ccncc2)cc1 [GSK1398471] | 8% | 0% | 99.7% | 0% | 0% | 35% | 18% | 0% | 0% | 25% |
| Cc1c(Cn2c(C)c(C)n3c(=O)cc(N4CCOCC4)nc23)cccc1C(F)(F)F [GSK2328680] | 0% | 0% | 9% | 86% | 1% | 18% | 8% | 4% | 18% | 0% |
| Cc1ccc(NC(=O)Nc2ccc(Cl)c(C(F)(F)F)c2)cc1-c1ccc(C(=O)Nc2ccncc2)cc1 [GSK1398470] | 0% | 45% | 99.5% | 0% | 15% | 57% | 28% | 14% | 6% | 65% |
